Our source for the cell viability values is the supplement of paper PMC10981050.

Several values for one entry are separate records, joined by “and”; a condition that tells them apart may be missing. Identical values can stand only once.

Experiment in all cases: cell viability relative to vehicle control; higher = less cytotoxic
Holding throughout (settings): 10 µM

One test relates to K562. The procedure, abridged: (§1)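 Four leukaemia lines, as CRISPR-edited mutant clones and isogenic wild-type clones, were tested against Selleck bioactive, kinase and epigenetic probe libraries after removal of identity-inconsistent compounds. Cells were exposed to a single 10 µM dose for 48 h, and CellTiter-Glo luminescence was then read. Viability was calculated relative to the on-plate vehicle control.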

In another test the test system is MARIMO. The procedure, abridged:
as §1

A further test concerns MOLM14. The procedure, abridged:
as §1

Another test relates to OCI-AML2. The procedure, abridged:
as §1

What is called cell viability is a read-out of living cells in per cent, often relative to untreated cells. `CCS(=O)(=O)c1cccc(-c2cc(C(=O)NC3CCN(C)CC3)c(C)c3[nH]c4ncc(C)cc4c23)c1`: the cell viability in the test with K562 (SRSF2 genotype: SRSF2 P95H/wt) is 29% and 32.2%; in the test on K562 (SRSF2 genotype: SRSF2 wt/wt) it was 21.9%; with MARIMO (SRSF2 genotype: SRSF2 P95H/wt) it was 11.9%; in the test with MARIMO (SRSF2 genotype: SRSF2 wt/wt), 7.33%; in the test on MOLM14 (SRSF2 genotype: SRSF2 P95H/wt), 2.91%; in the test with MOLM14 (SRSF2 genotype: SRSF2 wt/wt), 2.2%. Besides, the results for the cell viability in the test on OCI-AML2 (SRSF2 genotype: P95H/wt) and in the test with OCI-AML2 (SRSF2 genotype: wt/wt) were 4.55% and 11.1%, respectively.

For `O=C(O)c1cc(/N=N/c2ccc(O)c(C(=O)O)c2)ccc1O` [Olsalazine Sodium], the cell viability was 86.9% and 86% in the test with K562 (SRSF2 genotype: SRSF2 P95H/wt); 81.6% with K562 (SRSF2 genotype: SRSF2 wt/wt); 88.2% with MARIMO (SRSF2 genotype: SRSF2 P95H/wt); 92.2% in the test on MARIMO (SRSF2 genotype: SRSF2 wt/wt); 85.2% with MOLM14 (SRSF2 genotype: SRSF2 P95H/wt); 88.4% in the test on MOLM14 (SRSF2 genotype: SRSF2 wt/wt). Also, the cell viability with OCI-AML2 (SRSF2 genotype: P95H/wt) was found to be 94.1%; in the test with OCI-AML2 (SRSF2 genotype: wt/wt), 90.1%.

With `CC(C)=CCCC(C)(O)C1CCC2(C)C1C(O)CC1C3(C)CCC(O)C(C)(C)C3C(OC3OC(CO)C(O)C(O)C3OC3OC(C)C(O)C(O)C3O)CC12C` [(20S)Ginsenoside Rg2], the cell viability in the test on K562 (SRSF2 genotype: SRSF2 P95H/wt) was 102% and 108%; in the test with K562 (SRSF2 genotype: SRSF2 wt/wt), 98.7%; in the test with MARIMO (SRSF2 genotype: SRSF2 P95H/wt), 108%; in the test with MARIMO (SRSF2 genotype: SRSF2 wt/wt) it was 108%; in the test on MOLM14 (SRSF2 genotype: SRSF2 P95H/wt), 104%; in the test with MOLM14 (SRSF2 genotype: SRSF2 wt/wt), 104%. The results for the cell viability with OCI-AML2 (SRSF2 genotype: P95H/wt) and in the test with OCI-AML2 (SRSF2 genotype: wt/wt) were 101% and 115%, respectively.

Regarding `CCC(CC)n1ccc2c(C(=O)NCc3c(C)cc(C)[nH]c3=O)cc(C#N)cc21`, the cell viability is 107% and 101% in the test on K562 (SRSF2 genotype: SRSF2 P95H/wt); 95.5% in the test on K562 (SRSF2 genotype: SRSF2 wt/wt); 103% in the test on MARIMO (SRSF2 genotype: SRSF2 P95H/wt); 112% in the test on MARIMO (SRSF2 genotype: SRSF2 wt/wt); 100% in the test on MOLM14 (SRSF2 genotype: SRSF2 P95H/wt); 100% in the test on MOLM14 (SRSF2 genotype: SRSF2 wt/wt). Further, the results for the cell viability in the test on OCI-AML2 (SRSF2 genotype: P95H/wt) and with OCI-AML2 (SRSF2 genotype: wt/wt) were 95% and 102%, respectively.

Regarding `CN(C)Cc1ccc(S(=O)(=O)n2ccc(/C=C/C(=O)NO)c2)cc1` [Resminostat (RAS2410)], the cell viability in the test on K562 (SRSF2 genotype: SRSF2 P95H/wt) is 1.83% and 16.1%; in the test on K562 (SRSF2 genotype: SRSF2 wt/wt), 11.8%; in the test on MARIMO (SRSF2 genotype: SRSF2 P95H/wt), 2.94%; in the test with MARIMO (SRSF2 genotype: SRSF2 wt/wt), 2.37%; in the test on MOLM14 (SRSF2 genotype: SRSF2 P95H/wt) it was 0.76%; with MOLM14 (SRSF2 genotype: SRSF2 wt/wt), 0.51%. Further, the cell viability in the test on OCI-AML2 (SRSF2 genotype: P95H/wt) was determined as 0.72%; in the test with OCI-AML2 (SRSF2 genotype: wt/wt) it was 1.22%.

As to `Nc1ccc(-c2ccc3ncc4ccc(=O)n(-c5cccc(C(F)(F)F)c5)c4c3c2)cn1` [Torin 2], the cell viability is 13.4% and 21.3% with K562 (SRSF2 genotype: SRSF2 P95H/wt); 16.9% in the test on K562 (SRSF2 genotype: SRSF2 wt/wt); 16.5% in the test on MARIMO (SRSF2 genotype: SRSF2 P95H/wt); 20.9% in the test with MARIMO (SRSF2 genotype: SRSF2 wt/wt); 1.07% with MOLM14 (SRSF2 genotype: SRSF2 P95H/wt); 2.53% in the test on MOLM14 (SRSF2 genotype: SRSF2 wt/wt). The cell viability was found to be 1.62% with OCI-AML2 (SRSF2 genotype: P95H/wt) and 7.04% in the test on OCI-AML2 (SRSF2 genotype: wt/wt).

For `CCn1c(=O)c(-c2cc[nH]n2)cc2c(C)nc(N)nc21`, the cell viability in the test on K562 (SRSF2 genotype: SRSF2 P95H/wt) was 54.4% and 68.5%; in the test with K562 (SRSF2 genotype: SRSF2 wt/wt), 65.7%; in the test with MARIMO (SRSF2 genotype: SRSF2 P95H/wt), 43.5%; in the test with MARIMO (SRSF2 genotype: SRSF2 wt/wt), 35.6%; with MOLM14 (SRSF2 genotype: SRSF2 P95H/wt) it was 29.2%; with MOLM14 (SRSF2 genotype: SRSF2 wt/wt), 26.4%. The cell viability in the test with OCI-AML2 (SRSF2 genotype: P95H/wt) was determined as 13.8%; in the test on OCI-AML2 (SRSF2 genotype: wt/wt), 20.5%.

As for `N#CSc1cc(SC#N)c(N)nc1N`, the cell viability is 8.53% and 15.5% in the test on K562 (SRSF2 genotype: SRSF2 P95H/wt); 33.9% in the test with K562 (SRSF2 genotype: SRSF2 wt/wt); 4.65% in the test on MARIMO (SRSF2 genotype: SRSF2 P95H/wt); 1.5% in the test on MARIMO (SRSF2 genotype: SRSF2 wt/wt); 3.35% with MOLM14 (SRSF2 genotype: SRSF2 P95H/wt); 0.44% in the test on MOLM14 (SRSF2 genotype: SRSF2 wt/wt). Moreover, the figures for the cell viability in the test with OCI-AML2 (SRSF2 genotype: P95H/wt) and in the test on OCI-AML2 (SRSF2 genotype: wt/wt) were 0.31% and 0.95%, respectively.

As to `NC1=N[C@@]2(c3cc(NC(=O)c4ccc(F)cn4)ccc3F)COC[C@H]2CS1`, the cell viability in the test on K562 (SRSF2 genotype: SRSF2 P95H/wt) was 94.7% and 91.1%; in the test with K562 (SRSF2 genotype: SRSF2 wt/wt) it was 86.1%; in the test with MARIMO (SRSF2 genotype: SRSF2 P95H/wt), 89.6%; in the test on MARIMO (SRSF2 genotype: SRSF2 wt/wt), 98.4%; with MOLM14 (SRSF2 genotype: SRSF2 P95H/wt), 99.7%; with MOLM14 (SRSF2 genotype: SRSF2 wt/wt) it was 94.2%. Besides, the cell viability with OCI-AML2 (SRSF2 genotype: P95H/wt) worked out at 94.4%; in the test with OCI-AML2 (SRSF2 genotype: wt/wt), 92.6%.
